Sampled rows, rich in hits. Any-hit rate of the full collection: about 3.1%.
mTORC1 inh: mTORC1 pathway inhibition measured by phospho-rpS6. Tsc2-/- p53-/- MEF, phospho-rpS6 immunofluorescence/PI, 24 h. Potency, µM (top dose mostly 38.3 µM), inactives show at the highest dose activity change, negative = inhibition, most hits filed as inhibitors. 0.78% of 44,000 active;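 also: plate controls were DMSO for no effect and rapamycin for full effect; nearly all actives have a fitted effect of over 50% in size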
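Readout is phospho-S6 Alexa 488 signal normalized to PI per well, reported as % active cells with thresholds set from rapamycin (7.5 nM) and DMSO controls. Cells: Tsc2-/-, p53-/- MEFs, 24 hrs compound at 37 C; PI cell number serves as viability.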
p53null 32C kill: selectivity test: cytotoxicity in p53 null cells, permissive temperature; Potency, µM (top dose mostly 46.1 µM), without a hit: top-dose activity change, negative = cytotoxicity, actives largely listed as cytotoxic; H1299-neo p53 null cells, ATP luminescence, 24 h, 32C; 0.62% of 55,000 active;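 also: 0% = DMSO only and -100% = full killing by 100 µM tamoxifen; nearly all actives have a fitted effect of over 55% in size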
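ATP-content luminescence in p53-null H1299-neo cells after 24 h compound exposure (up to 46 uM) at 32C permissive temperature; 0% and 100% killing set by DMSO and 100 uM tamoxifen; Hill-equation AC50.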
S16 viability: S16 Schwann cell cytotoxicity | S16 Pmp22-F2sN Schwann cells viability, CellTiter-Glo, 24 h | Potency, µM (top dose mostly 57.5 µM), for inactives: at the highest dose activity change, negative = cytotoxicity, usual class: cytotoxic | 0.48% of 43,000 active; also: nearly all actives have a fitted effect of over 65% in size
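S16 Pmp22-F2sN Schwann cells (500-1,000/well) in phenol-red-free DMEM with 10% FBS received 23 nL compound by pin tool for 24 h at 37 °C. Viability was then read as CellTiter-Glo luminescence after 15 min at room temperature.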
SKOV3 invasion: ovarian cancer metastasis inhibition, 3D TME model. 0.1% of 46,000 active. Potency, µM (doses to about 45.8 µM), inactives show top-dose activity change, negative = inhibition, usual class: inhibitors. SKOV3ip1-GFP adhesion/invasion on 3D omental model, fluorescence. AID 1963576;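 also: plate controls were DMSO wells for no effect and tomatine positive control wells for full effect; nearly all actives have a fitted effect of over 65% in size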
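Primary human omental fibroblast/mesothelial 3D culture pre-formed 48 h. SKOV3ip1-GFP cells added with compounds (0.36-46 umol/L), incubated 2 h RT/16 h 37 C, fixed; GFP cells quantified at 488/509 nm.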
PMP22 txn prim: modulators of PMP22 gene transcription in S16 Schwann cells | S16 Pmp22-F2sN Schwann cells (luciferase reporters placed in the Pmp22 gene), FLuc/NLuc coincidence luminescence, 24 h | AID 1508649 | 2% of 43,000 active | Potency, µM (titrated, usually from 57.5 µM), without a hit: top-dose activity change, negative = inhibition, actives largely listed as inhibitors; active = clear falling dose curves in both reporters; inconclusive = both reporters move, but less clearly or upward; inactive = either reporter flat; the % is the NLuc reporter signal
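Schwann cells carrying the coincidence reporter were exposed to library compounds for 24 h at 37C, then lysed and read for FLuc and, after quenching, NLuc luminescence on a CCD imager.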
p53null 39C kill: kills p53 null cells at the nonpermissive temperature | H1299 p53-null (neo) cells, 39C, ATPlite viability, 24 h | 0.97% of 55,000 active | Potency, µM (series often up to 46.1 µM), inactives show at the top dose activity, negative = cell killing, most hits filed as cytotoxic;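 also: 0% = DMSO only and -100% = full killing by 100 µM tamoxifen; nearly all actives have a fitted effect of over 50% in size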
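Following overnight plating at 37C (600 cells/well), H1299-neo or H1299-p53A138V cells are dosed up to 46 uM. Incubation lasts 24 hr at 39C before ATP detection.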
* marks the source's active call; other numbers are inactive results; i = inactive; ? = inconclusive; / = no result given; [ ] = dose if it differs, or a comment. Unless noted, calls follow the shape of the dose curve; as a rule, active = well fitted curve in the direction sought with a large enough effect; inconclusive = small, poorly fitted or top-dose-only effect, or another doubt; inactive = no such curve, though single readings can be large; an effect the other way counts as inactive or inconclusive. Unless noted, % is scaled to controls: 0 for no effect and ±100 for the full control effect; potency is read from the fitted curve at half-maximal effect.

SMILES	mTORC1 inh	p53null 32C kill	S16 viability	SKOV3 invasion	PMP22 txn prim	p53null 39C kill
COc1ccccc1C(=O)CC1(O)C(=O)N(CC(N)=O)c2ccccc21 (configuration not stated)	13.5%	-0.7%	3.5%	1.2%	2.3%	?
COc1ccc(F)cc1S(=O)(=O)NCCc1csc(-c2ccc(Cl)cc2)n1	-8.1%	20.9%	-3.7%	i	?	20µM*
CN(C)S(=O)(=O)c1ccc2c(c1)C(=Cc1cc3c([nH]1)CCCC3)C(=O)N2	/	/	/	25.9%	/	/
Cc1ccc(C)n1-c1ccccc1N	/	12.6µM*	/	/	/	?
Cc1ccc(OC(C)C(=O)NCC2(N3CCOCC3)CCCCC2)cc1C (configuration not stated)	?	-7.4%	-15.1%	i	?	-9.3%
COc1ccccc1NC(=O)c1cnc(SCC(=O)N2CCOCC2)n(C)c1=O	-8.1%	-8.9%	18.5%	-13.9%	10.7µM*	-2.7%
Cc1ccccc1C(C(=O)NC1CCCC1)N(C(=O)Cn1cnc2ccccc21)c1cccc(F)c1 (configuration not stated)	/	/	/	-9.7%	/	/
CCOc1ccc(-c2nnc(-c3ccccc3)o2)cc1	/	?	/	/	/	12.6µM*
Cc1ccc(C)c(Cn2c(=O)n(Cc3ccc(C(=O)NC4CCN(Cc5ccccc5)CC4)cc3)c(=O)c3ccccc32)c1	-5.3%	10.1%	18.9%	4.6%	-3.7%	-14.8%
COc1cc2nc(SCC(=O)Nc3cccc(C)c3)n3nc(CCn4c(C)nc5ccccc54)nc3c2cc1OC	-21.0%	3.0%	?	3.3%	?	-15.1%
CCc1cccc(-n2nnc(-c3nsc(NC(=O)c4cccs4)n3)c2C)c1	1.3%	-5.3%	-6.4%	0.0%	2.2%	10µM*
CC(=O)Nc1cccc(-c2csc(Nc3ccc(C)cn3)n2)c1	/	11.2µM*	/	/	/	/
CCOC(=O)c1c(C)oc2c(Cl)cc(NS(=O)(=O)c3ccc(Cl)c(C)c3)cc12	-25.1%	58.1%	6.6%	?	?	5.01µM*
NC(=O)c1c(OCc2c(F)cc(Br)cc2F)nsc1NC(=O)NCCCCN1CCCC1	/	/	/	5.2%	/	/
C[C@H](O)[C@@H]1C(=O)N2C(C(=O)O)=C(S[C@@H]3CN[C@H](CNS(N)(=O)=O)C3)[C@@H](C)[C@@H]12	/	/	/	18.9%	/	/
O=C(Oc1ccc(Cl)cc1)c1cc(-c2ccc3c(c2)OCCO3)on1	-5.3%	-19.1%	11.9%	i	-1.3%	-32.4%
Cc1ccc(-c2c(C)n3c4c(=O)n(C)c(=O)n(C)c4nc3n2CCO)cc1	-29.3%	-4.2%	?	3.7%	4.8µM*	-3.8%
COc1ccc2[nH]cc(CCN=C(NC(=O)c3ccccc3OC)Nc3nc(C)cc(C)n3)c2c1	-10.8%	9.7%	?	-3.3%	13.9µM*	0.7%
O=C(O)[C@@H](c1ccc(OCc2ccc3ccccc3n2)cc1)C1CCCC1	/	/	/	-2.1%	/	/
Cc1cc(C)cc(OC(=O)c2cc(-c3ccc4c(c3)OCCO4)on2)c1	1.4%	?	4.4%	4.8%	-9.3%	31.6µM*
CS(=O)(=O)c1ccc(C(=O)Nc2ccc(Cl)c(-c3ccccn3)c2)c(Cl)c1	/	/	/	-5.4%	/	/
Nc1nc(NCCNc2ncc(-n3ccnc3)c(-c3ccc(Cl)cc3Cl)n2)ccc1[N+](=O)[O-]	/	/	/	-7.1%	/	/
Cc1cccc(-n2ncc3c(NC4CCCC4)ncnc32)c1	-1.1%	12.6µM*	6.5%	?	?	36.0%
CCCc1nnc(NC(=O)c2nc(S(=O)(=O)Cc3ccc(C)cc3)ncc2Cl)s1	-18.0%	-13.5%	?	?	?	10µM*

Assay outcomes (PubChem BioAssay)
